A selection: hits, their analogues and other compounds. The true share with any hit is near 4.9%.
CSC inhib = cancer stem cell viability inhibitors, primary screen, luminescence. inhibition, % at 7.5 µM. 1.1% of 300,000 active. cancer stem cell-like cells viability; in the data active means inhibition above about 75%; tested in HMLE shEcad cells
PP5 primary = PP5 phosphatase inhibitors, primary screen, biochemical, fluorescence; Serine/threonine-protein phosphatase 5 (Homo sapiens), P53041; purified PP5c, OMFP substrate fluorescence; inhibition, % at 6.7 µM; 0.18% of 320,000 active;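 active means inhibition above the campaign's mean inhibition across all tested compounds plus 3 SD, cut at about 9.5% in these data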;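 further: 0% = DMSO only and 100% = 100 µM cantharidin control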
Beta cell apopt = inhibitors of cytokine-induced beta cell apoptosis, primary screen, luminescence; protection from apoptosis, % (test concentration not listed); AID 435005, 2010; 0.8% of 300,000 active; INS-1E cytokine-induced death, ATP luminescence, 48 h; percent of positive-control rescue, neutral wells zero;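 active means Every replicate reaches about 75%, or at least half do and their mean reaches it too, limit read from the data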;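 further: 0% = cytokine-treated negative control wells and 100% = positive control rescue; higher means more ATP so stronger rescue from cytokine killing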
PP1 counter = PP1-alpha phosphatase inhibitors, primary screen, counter-screen for PP5 inhibitor project, biochemical, fluorescence, OMFP substrate, single point | purified PP1alpha | inhibition, % at 6.7 µM | 0.9% of 320,000 active;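 active means inhibition above the mean inhibition of all tested compounds plus 3 SD, computed separately for each screening campaign, cut at about 15% in these data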
Target sequence (P62136 whole entry, looked up): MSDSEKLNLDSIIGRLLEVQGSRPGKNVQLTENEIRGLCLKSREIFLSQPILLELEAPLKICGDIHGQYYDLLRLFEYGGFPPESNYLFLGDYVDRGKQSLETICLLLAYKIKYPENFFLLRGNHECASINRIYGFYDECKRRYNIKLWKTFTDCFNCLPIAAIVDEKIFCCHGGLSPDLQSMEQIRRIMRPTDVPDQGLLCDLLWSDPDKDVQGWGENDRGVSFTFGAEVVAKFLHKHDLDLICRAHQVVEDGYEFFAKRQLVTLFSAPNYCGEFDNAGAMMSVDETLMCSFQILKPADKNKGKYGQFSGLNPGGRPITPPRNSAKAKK
Calb FLC = C. albicans growth inhibition with fluconazole, primary screen, CaCi-2 strain, Alamar Blue fluorescence; C. albicans CaCi-2 (fluconazole-resistant clinical isolate) + fluconazole, 48 h; growth inhibition, % (concentration not given with the values); AID 1979, 2009; 0.57% of 300,000 active;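 active means growth inhibition above about 58% in most replicates, limit read from the data, passing the limit was not always enough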;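 further: all wells also contain fluconazole at 8 µg/ml as a sub-toxic cotreatment; 0% = median of DMSO wells and 100% = median of geldanamycin control wells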
Mdm2 MdmX PPI = inhibitors of human Mdm2-MdmX association, primary screen, cell-based, luminescence, split luciferase, SaOS-2, uHTS; Protein Mdm4 (Homo sapiens) + E3 ubiquitin-protein ligase Mdm2 (Homo sapiens), …; SaOS-2 split-luciferase Mdm2/MdmX complementation; inhibition, % at 8 µM; 3% of 330,000 active;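 active means inhibition of at least 50% at 8 µM in the primary screen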
Active calls of the source: *; ? = inconclusive; · = no result given.

SMILES	CSC inhib	PP5 primary	Beta cell apopt	PP1 counter	Calb FLC	Mdm2 MdmX PPI
Cc1ccc(OCC(=O)Nc2cc(NC(=O)COc3ccc(C)c(C)c3)cc(C(=O)O)c2)cc1C	-5.1	4.8	-5.9	16.4*	1.1	-12.1
Sc1nnc(-c2ccc(Cl)cc2)n1Cc1ccccc1	76.3*	1.5	6.2	15.3*	·	3.9
CCNNC(=O)C(O)(c1cccc(C)c1)c1cccc(C)c1	-23.9	-0.7	·	0.7	7.8	26.8
O=C(c1cc(C2CC2)on1)N1CCN(C(c2ccccc2)c2ccccc2)CC1	8.2	2.0	8.7	-0.4	5.2	-11.4
COc1ccc(NC(=O)CSCC(=O)N(C)CC(=O)Nc2ccc(Cl)c(C(F)(F)F)c2)cc1	-6.1	0.9	·	0.9	-1.2	19.5
CCn1c(SC(C)C(=O)NCC2CCCO2)nc2ccccc21 (configuration not stated)	·	4.2	-0.9	-0.8	·	-8.0
Cc1ccc(NS(=O)(=O)c2ccc(NC(=O)C(C)Sc3ccc(Cl)cc3)cc2)c(C)c1 (configuration not stated)	76.8*	7.7	0.5	6.0	12.1	23.9
Cc1cccc(N2CCN(C(=O)c3ccc4nc(N5CCCCC5)sc4c3)CC2)c1C	83.6*	-0.8	12.4	-2.0	14.0	31.9
CC1CC(CC(=O)NC(=S)Nc2ccccc2Cl)C(=O)O1 (configuration not stated)	-3.7	0.1	-3.3	-0.2	-6.1	-14.7
Cc1cccc(NC(=O)c2sc(C)nc2C)c1	6.5	-0.3	-0.4	-0.3	-3.8	-11.6
NNC(=O)c1cc2c(N3CCC(Cc4ccccc4)CC3)ncnc2s1	17.5	0.2	7.2	15.9*	-5.4	17.7
Cc1noc(C)c1COc1cccc(C(=O)Nc2ccc(OCc3ccccc3)cc2)c1	98.0*	0.6	3.0	-0.1	0.3	14.9
CCc1ccc(C2c3[nH]c4ccccc4c3CCN2C(=O)c2ccc(=O)n(C)n2)cc1 (configuration not stated)	20.8	4.6	4.0	1.1	88.2*	17.3
Cn1c(N)c(C(=O)Nc2ccc(-c3ccccc3)cc2)sc1=S	14.6	0.8	-3.7	1.0	-0.5	15.5
CCOC(=O)N1CCN(Cc2nc(N)nc(Nc3ccc(C)cc3C)n2)CC1	-6.0	1.8	-3.8	0.5	0.6	-26.9
O=C(N/N=C/c1ccc([N+](=O)[O-])o1)c1sc2ccccc2c1Cl	22.3	3.2	-33.5	3.4	-8.4	21.8
CCN(CC)CCOC(=O)c1ccc(NC(=O)c2ccc(Cl)c(S(=O)(=O)N3CCCCCC3)c2)cc1	76.9*	0.1	4.3	-2.9	25.1	32.1
Cc1ccc(-c2cc(C(F)F)nc(NCc3cccnc3)n2)cc1	16.2	0.2	8.4	1.9	?	-3.1
O=C(CCc1ccccc1)NNC(=S)NC(=O)c1ccccc1	2.7	2.7	3.4	-3.0	110.1*	24.1
O=C(Nc1ccc2nc(-c3ccco3)c(-c3ccco3)nc2c1)N1CCCCCC1	0.2	4.0	-4.8	36.6*	?	17.8
Cc1onc(-c2ccccc2Cl)c1C(=O)NNC(=O)c1ccccc1F	5.6	0.0	-2.6	-2.3	-7.5	-14.6
O=C(NNc1ccc(Cl)cc1)c1sccc1Cl	94.4*	2.8	6.6	-1.3	104.9*	-6.4
C=CCC[C@@H](Cc1ccc(F)cc1)C(=O)OC[C@H](C)NC(=O)[C@@H](CC=C)CC(=O)N(CCO)Cc1ccccc1	·	·	·	·	·	18.5
Cc1ccccc1OC1C(=O)N(Cc2ccc3c(c2)OCO3)C1c1sccc1C (configuration not stated)	49.4	0.8	79.1*	9.1	-5.5	48.4
COc1ccc(NC(=O)CNC(=O)c2nn(-c3ccc(OC)cc3OC)c(=O)c3ccccc23)c(OC)c1	-41.7	-1.9	0.2	-0.1	93.0*	5.9
SMILES	CSC inhib	PP5 primary	Beta cell apopt	PP1 counter	Calb FLC	Mdm2 MdmX PPI
Cc1ccc2nc(-c3ccc(-c4cccc(Cl)c4)cc3)c(NCc3ccccc3)n2c1	91.1*	1.3	121.1*	6.1	-1.7	-16.7
Cc1ccc(-c2c[n+]3c(n2-c2ccccc2)CCC3)cc1	-14.8	1.3	100.2*	-4.5	-7.7	30.0
COc1cccc(/C=C/C(=O)c2ccc(NC3=NCCCS3)cc2)c1	-2.3	5.2	9.8	-0.5	-5.6	24.9
CCOCCOC(=O)c1[nH]c2c(c1C)C(=O)CC(c1cc(OC)c(OC)c(OC)c1)C2 (configuration not stated)	-17.5	0.2	24.6	-1.6	-3.5	19.1
C/C(=N\Nc1ncc(Cl)cc1Cl)c1ccccn1	·	·	·	·	98.4*	·
COCCN(C(=O)CNC(=O)c1cccs1)C(C(=O)NC(C)(C)C)c1ccccc1 (configuration not stated)	-4.2	-1.0	-3.7	-1.4	18.6	-10.4
CCCCNc1nc(Nc2ccc(C)c(Cl)c2)c2cnn(C)c2n1	82.2*	4.6	40.5	9.4	1.8	3.5
O=C(O)c1c(-c2ccc(Cl)cc2)cn2ccccc12	-9.4	-1.1	-0.7	-2.1	-1.8	-0.9
Cc1ccc(S(=O)(=O)NNC2CC(=O)N(c3ccc(Br)cc3)C2=O)cc1 (configuration not stated)	-10.8	-1.4	-8.9	-3.0	-11.9	-23.1
CC1(C)CC(=O)c2c(nc(SCC(=O)Nc3nsc(-c4ccccc4)n3)c(C#N)c2-c2ccccc2)C1	31.8	5.2	2.1	15.7*	-0.4	19.7
Cc1ccccc1C(=O)NNC(=S)NC(=O)c1ccccc1	-6.4	-0.9	11.2	-1.0	97.7*	27.9
CC(C)(CNC(=O)c1ccc(-c2cccc(C(F)(F)F)c2)o1)N1CCOCC1	13.5	0.9	5.2	-3.8	2.5	-7.0
Cc1ccccc1OCCC(=O)OCC(=O)Nc1cc(S(=O)(=O)N2CCOCC2)ccc1Cl	-8.1	2.0	-2.0	-2.2	-3.4	27.5
Cc1cc([N+](=O)[O-])cc(C)c1OCC(=O)N/N=C/c1ccc(OC(=O)c2ccccc2Br)cc1	7.0	0.5	-4.8	15.7*	-1.2	22.7
COc1cccc(C2Nc3ccccc3C(=O)N2c2ccc(F)cc2)c1O (configuration not stated)	-4.2	1.8	-6.7	-4.0	-0.6	-13.5
C[C@@H]1CCCCCCCCC(=O)OCCN(C(=O)OC(C)(C)C)[C@H](C)CCCCCCCCC(=O)OCCN(C(=O)OC(C)(C)C)[C@H](C)CCCCCCCCC(=O)OCCN1C(=O)OC(C)(C)C	-8.4	·	-14.0	·	·	-5.6
O=C(NCc1cccnc1)c1ccc(-c2cc3ccccc3oc2=O)cc1	58.9	0.3	101.2*	-1.3	-2.0	-39.8
COC(=O)c1sccc1NC(=O)C1C2C=CC(O2)C1C(=O)O (configuration not stated)	-6.7	1.4	-3.4	-2.6	-11.1	-3.1
CCCCCCCCCCOC(=O)C[N+](C)(C)C/C=C(/C)Cl	58.7	2.3	113.4*	2.7	-37.3	38.9
CON/C=C(\C=Nc1ccc(Cl)cc1Cl)c1ncc(C(F)(F)F)cc1Cl	-8.3	-1.5	-2.6	2.8	93.8*	26.1

Screening results from PubChem.
